INHIBITION data for 64 compounds are collected here from ChEMBL document CHEMBL4513216, “Probing the Open Global Health Chemical Diversity Library for Multistage-Active Starting Points for Next-Generation Antimalarials” (ACS Infect Dis, 2020).

The campaign covered roughly 68,000 compounds. About 2,700 (4%) showed an effect of 50% or more. The sample as a whole holds a higher share of strong results than the screen did.

The subject of the test is Plasmodium berghei. The experiment in a line: Screen against P. berghei liver stage (PbLuc), transformed with Luciferase, at 2uM. Type of test: functional, HepG2. As to conditions: tested at 2 uM.
Take `Cn1ccnc1CN1CCN(CC(=O)NCc2ccccc2F)CC1`: the INHIBITION turned out to be 26.09%.

As for `CCn1c(C)nnc1SCCNC(=O)c1cnc(C(C)(C)C)nc1O`, the INHIBITION is 3.86%. As to `CCCS(=O)(=O)NC(=O)c1cc(C)n(-c2ccccc2)n1`, the INHIBITION is given as -1.29%. The same measure for `Cc1cnn(CC2CN(Cc3nc(C)no3)CCO2)c1` (centres undefined): -35.62%; for `COc1cc(C2(C(=O)NCCn3ccnc3)CCCC2)ccc1C`: -64.32%. Take `O=C(NCCO)C1(Cc2ccccc2-c2ccncc2)CCOCC1`: the INHIBITION was 26.14%.

Turning to `CS(=O)(=O)N1C[C@@H]2CC[C@H]1CN(Cc1ccncc1)C2`, the INHIBITION was -56.9%. `COc1ccc(Cl)cc1NCCC(=O)NCCNc1cnccn1`: the INHIBITION is -22.83%. Turning to `CN(C)c1ncccc1CNc1cc(N2CCCC2CO)ncn1` (centres undefined), the INHIBITION is listed as -1.02%. In the case of `COc1ccnc(N2CCN(CC(=O)N3CCC(C)CC3)CC2)n1`, the INHIBITION is listed as 39.72%.

As for `Cc1ncccc1-c1cc2cccnc2n1CCCNC(=O)C(C)(C)C`, the INHIBITION was 24.98%. `O=C1CC2(CCN(Cc3ccco3)C2)CN1c1ccc2c(c1)OCO2` (centres undefined): the INHIBITION is 14.06%. As for `Cc1c(Cl)c(C(=O)N2C[C@@H](C(=O)O)[C@H](c3cccnc3)C2)nn1C`, the INHIBITION is 69.71%. The result for `Cc1nc(CN(C)C(=O)c2cccc(CC3CCNCC3)c2)no1` reads 24.36%; that for `NC(=O)NCC(=O)N1CCC(c2cc(-c3ccccc3Cl)n[nH]2)CC1`, 39.65%. Regarding `O=C(Cc1ccco1)N1C[C@H]2CCC[C@@]2(COCC2CC2)C1`, the INHIBITION is reported as 8.17%. Turning to `CCOCC1CN(C(=O)c2ccco2)Cc2cnn(CC)c21` (centres undefined), the INHIBITION is listed as 16.87%. As to `O=C(O)[C@]12CCCN(Cc3ccccc3)C[C@H]1CN(c1ncccn1)C2`, the INHIBITION was found to be -0.75%. On to `COc1cccc(CNCC2CCN(CC(C)O)CC2)c1OC` (centres undefined), for which the INHIBITION amounted to 61.96%. Regarding `Cc1nc(C(=O)N2CCC(c3cc(CCO)n(C)n3)C2)co1` (centres undefined), the INHIBITION is given as -13.45%. In the case of `CC(c1ccccn1)N(C)Cc1ccc(-n2ccnc2)cc1` (centres undefined), the INHIBITION is 2.67%. The same measure for `CC(C)OCCCNC(=O)C1CCC(=O)N(C2CCCC2)C1` (centres undefined): 68.61%. Regarding `CC(C)c1cc(N[C@@H](CO)C(N)=O)n2nccc2n1`, the INHIBITION is on record as 50.42%. On to `CCC(C)c1cc(C(=O)N(CC(=O)NC)c2cccc(F)c2)on1` (centres undefined), for which the INHIBITION is listed as -7.58%. `CCn1ccc(NC(=O)C2CCC(=O)N2Cc2ccc(C)o2)n1` (centres undefined): the INHIBITION was determined as 45.14%. As for `CC(NCC1CCN(CCO)CC1)c1cccnc1` (centres undefined), the INHIBITION is -4.09%. Turning to `O=c1[nH]cnc2c1CCN(S(=O)(=O)c1ccc(Cl)cc1)C2`, the INHIBITION is reported as 5.1%. The same measure for `N#Cc1ccc(SCCOCCO)c(F)c1`: 53.63%; for `Nc1nc2nc(C3CCCN(C(=O)c4cncs4)C3)ccc2s1` (centres undefined): 52.82%; for `Cc1n[nH]cc1CNC(=O)CCCc1cccs1`: 20.86%. Consider `c1csc(-c2nc(CN3CCOC(Cn4cccn4)C3)cs2)c1` (centres undefined), for which the INHIBITION was 45.83%. `CC(C)c1nc(CN2CCOC(Cn3cncn3)C2)cs1` (centres undefined): the INHIBITION is 11.2%. The result for `C[S+]([O-])CCNC(=O)N1CCSC2(CCCCC2)C1` (centres undefined) reads -66.38%; that for `CC(=O)N1CCN([C@@H]2CCC[C@@H](NC(=O)c3cccnc3)[C@H]2O)CC1`, 20.44%.

Regarding `COCCOCC(=O)N1C[C@@H]2CC[C@H]1CN(C1Cc3ccccc3C1)C2`, the INHIBITION was determined as 61.82%. In the case of `CCc1nnc2n1CCN(C(=O)c1cc3ccccc3[nH]1)C2`, the INHIBITION is listed as -3.06%. Consider `CCCn1cc(C(=O)NC2CCN(CC(=O)NC3CC3)CC2)c(C)n1`, for which the INHIBITION is 16.35%. `Cc1nc(-c2ccoc2)n(CC(=O)NCC(C)C)c1C`: the INHIBITION came out at 19.53%.

With `CCNC(=O)O[C@H]1COCCN(c2nc3ccccc3s2)C1`, the INHIBITION amounted to 29.85%. The result for `COc1cc2cc(C)c(SCCN3CCCCC3)nc2cc1OC` reads 11.74%; that for `CN(Cc1ccco1)[C@@H]1CN(C(=O)c2ccnnc2)[C@@H]2CCCO[C@H]12`, 7.08%; that for `CN(Cc1ccsc1)C(=O)c1ccc(C2CCCO2)s1` (centres undefined), -15.11%. Consider `Cc1cnn(CC(=O)NCC2CCN(c3cc(Cl)ccc3C)C2)c1` (centres undefined), for which the INHIBITION is listed as 80.06%. `COc1ncnc2c1CCN(c1cc(C(F)(F)F)ncn1)CC2`: the INHIBITION is given as 52.08%.

As to `CCNc1ncc(C(=O)NCc2csc(-c3ncccn3)n2)cn1`, the INHIBITION is -27.47%.

Turning to `CNC(=O)Cn1nc(C(C)C)c2cnn(C(C)(C)C)c2c1=O`, the INHIBITION is on record as -30.6%. With `CN(Cc1nccn1CC(F)(F)F)C(=O)c1ccc(F)c(F)c1`, the INHIBITION is recorded as 32.57%.

Consider `Cc1nc2ncc3c(=O)n(C)ccc3n2n1`, for which the INHIBITION is on record as -42.16%.

For `CCc1cc(NCCNc2ccncc2C)n2nc(C)c(C)c2n1`, the INHIBITION is recorded as -7.77%. Consider `CN1C[C@H]2CC[C@@H](CC1=O)N2C(=O)c1ccc(-c2ccccc2)[nH]c1=O`, for which the INHIBITION is reported as -40.36%.

In the case of `CC(NCc1ccsc1)c1ccc(OCc2nccn2C)cc1` (centres undefined), the INHIBITION is recorded as 24.05%. Take `Cc1nc(O)c2nnn(C[C@H]3CCCN3C(=O)c3ccccc3F)c2n1`: the INHIBITION is 33.64%. As to `COc1ccc(C(=O)C2CCCN(c3cnccn3)C2)c(C)c1` (centres undefined), the INHIBITION is 16.87%. Turning to `CC(C)(C)C(O)CN1CCN(CCOCC(F)(F)F)CC1` (centres undefined), the INHIBITION was found to be -17.11%. Take `CCN(CC1CCOC1)C(=O)NCc1nnc2n1CCCCC2` (centres undefined): the INHIBITION was 7.24%. As for `Cc1cc(Cn2cc(C(C)Cc3ccc4c(c3)OCO4)nn2)n[nH]1` (centres undefined), the INHIBITION is 49.88%.

`CN(C)CC(=O)N1Cc2nc(C(=O)NCc3ccncc3)oc2C1`: the INHIBITION is listed as 52.08%. The same measure for `CC(C)c1nnc(CN(C)Cc2ccccc2-c2ccccc2)o1`: 20.63%. As for `CCn1nc(C)c2nc(C(C)C)nc(N3CCC(O)CC3)c21`, the INHIBITION is listed as 5.86%.

Consider `O=C(C1CCCc2[nH]ncc21)N1CCCC2(C1)OCCO2` (centres undefined), for which the INHIBITION worked out at 64.92%.

`Cc1cnn(C2CCCN(C(=O)c3ccc(N(C)C)nn3)C2)c1` (centres undefined): the INHIBITION was 69.41%. For `CCN1CCN(C(=O)NCc2cc[nH]n2)CC1`, the INHIBITION was 56.02%.

On to `CC(C)(CN1CCC(Cc2cccc(C(=O)O)c2)C1)N1CCOCC1` (centres undefined), for which the INHIBITION worked out at -32.96%. The same measure for `c1cnc(N2CCC3(CC2)CC(NCC2CC2)c2ccccc23)nc1` (centres undefined): 33.11%.
